The source of these data is PubChem BioAssay AID372 (MTDP, 2006).

The whole screen tested about 100,000 compounds, of which about 770 (0.77%) were called active. Cut-off read from the data, not from the text of the source: active = inhibition above about 50%; inactive = the rest. The sample as a whole holds a higher share of actives than the screen did.

As a reminder, the inhibition is the change of the read-out against control, counted positive when it falls.

For this assay, the target named is Gag-Pol polyprotein (Human immunodeficiency virus type 1 group M subtype B (isolate HXB2)) (UniProt P04585). As to the kind of experiment: RNase H inhibition, HIV 1 Gag Pol polyprotein, FRET biochemical assay, screening (AID 372). The settings on record: HIV-1 RT RNase H, FRET RNA/DNA substrate fluorescence; at 10 µM; active compounds read high.
As for `O=C(Nc1cccc(Cl)c1Cl)c1ccc(Br)o1`, the inhibition is 16% (inactive).

As for `CCOC(=O)c1ccc(N2C(=N)S/C(=C\c3ccc(N4CCOCC4)cc3)C2=O)cc1`, the inhibition was 15% (inactive).

As for `Cc1ccc(CSCCNC(=O)CN(c2cccc(C)c2)S(C)(=O)=O)cc1`, the inhibition is 18% (inactive). As to `Cc1ccc2c(c1)c(N=NC(=O)COc1ccccc1C)c(O)n2C`, the inhibition was 20% (inactive). For `COc1ccc(-c2csc(/C(C#N)=C/c3ccc(O)c(O)c3)n2)cc1OC` the value was 84% (active); for `Cc1cccc(C)c1NC(=S)NC(=O)c1ccccc1`, 7% (inactive); for `COc1ccc(C2CC(C(F)(F)F)n3nc(C(=O)Nc4cc(OC)c(Cl)cc4OC)c(Cl)c3N2)cc1` (configuration not stated), 14% (inactive). The same measure for `CCOC(=O)c1c(NC(=O)c2ccc3c(c2)OCCO3)sc2c1CCCC2`: 5% (inactive); for `CC(C)=NNC(=O)Sc1cc(O)c(Cl)cc1O`: 66% (active).

With `CS(=O)(=O)N(CC(=O)NCCSCc1ccccc1Cl)c1ccc(Br)cc1`, the inhibition was 50% (active). Turning to `CC1=C(C(=O)OC2CCCCCC2)C(c2ccccc2)NC(=O)N1` (configuration not stated), the inhibition is 14% (inactive).

In the case of `COc1ccc(/C(C)=N/NC(=O)c2ccncc2)c(OC)c1OC`, the inhibition was 5% (inactive). Turning to `CCOc1ccc(C(=O)NC(=S)Nc2ccc3oc(-c4cccnc4)nc3c2)cc1[N+](=O)[O-]`, the inhibition is 4% (inactive).

Regarding `CCOC(=O)c1c(NC(=O)COc2ccc(Cl)cc2)sc2c1CCN(C(=O)OCC)C2`, the inhibition was 38% (inactive).

`O=C(N/C(=C/c1cccc(Br)c1)C(=O)N1CCOCC1)c1ccccc1`: the inhibition is 5% (inactive).

Turning to `COc1ccc(NC(=NCCc2ccccc2)SC2CC(=O)N(c3ccc(F)cc3)C2=O)cc1` (configuration not stated), the inhibition was 9% (inactive). For `S=C(Nc1ccc2nccnc2c1)Nc1cccc2ccccc12` the value was 27% (inactive). Take `CCC1CCc2c(sc(NC(=O)c3ccc(Br)o3)c2C(=O)OC)C1` (configuration not stated): the inhibition was 13% (inactive). `CC(/C=C/c1ccco1)=N/NC(=O)COc1cccc(Cl)c1`: the inhibition is 14% (inactive). In the case of `O=C1/C(=C/c2cccnc2)SC(=S)N1c1cccc(F)c1`, the inhibition was 3% (inactive). Consider `COc1cccc(N2C(=O)/C(=C/c3c(OC)cc(OC)cc3OC)C(=O)NC2=S)c1`, for which the inhibition is 1% (inactive). As to `CCOC(=O)c1sc(N/N=C/c2ccccc2C(F)(F)F)nc1C`, the inhibition was 15% (inactive). Regarding `CC(C)(C)c1cc(C(=O)Nc2nsc(-c3ccccc3)n2)cc(C(C)(C)C)c1`, the inhibition is 7% (inactive). As for `Cc1ccc(N2C(=O)c3ccc(-c4nc5ccccc5c(=O)o4)cc3C2=O)c(C)c1`, the inhibition was 5% (inactive). The same measure for `Cc1ccc2cccc(OS(=O)(=O)c3ccc(Cl)cc3C)c2n1`: 43% (inactive).

As to `COc1ccc2oc(=O)c(-c3csc(/N=C/c4ccccc4O)n3)cc2c1`, the inhibition is 67% (active).

For `Cc1ccccc1N1C(=O)/C(=C\c2ccco2)C(=O)N(c2ccccc2)C1=S`, the inhibition is 49% (inactive).
